Laboratory results as given in PubChem BioAssay (EPA / NIEHS).
Results filed as inconclusive are left out. The source made the active and inactive calls. Rule for the calls: active = hit-call score of the fitted dose curve at least 0.9, where 1 is the maximum; inconclusive = response in the unintended direction; inactive = score below 0.9.

Tests used:
[1] = TOX21_p53_BLA_p2_viability: Viability Assessment in the Tox21 HCT-116 p53 Agonism Beta-lactamase Assay, Phase 2 (AID 2283591);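 note: actives lower the ATP signal meaning cytotoxicity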
How it was run: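 HCT116 p53-bla cells, 4000/well, dosed after 5 h plating (217-fold dilution of DMSO stocks) and incubated 16 h at 37C. Viability taken as cellular ATP by CellTiter-Glo luminescence after 30 min RT; signal loss marks cytotoxicity.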

[2] = molecular target: Cellular tumor antigen p53 (Homo sapiens) (UniProt P04637); experiment: TOX21_p53_BLA_p2_ratio: Tox21 HCT-116 p53 Agonism Beta-lactamase Assay, Ratio, Phase 2 (AID 2283592)
How it was run: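 An inducible beta-lactamase reporter in HCT116 cells signals p53 pathway activation. After 16 h chemical exposure at 37C, cells load CCF4-AM substrate for 2 h at room temperature; activity is the cleaved/uncleaved emission ratio relative to DMSO.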

[3] = TOX21_p53_BLA_p3_viability: Viability Assessment in the Tox21 HCT-116 p53 Agonism Beta-lactamase Assay, Phase 3 (AID 2283593);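 note: cells exposed to compound for 16 h before reading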
How it was run: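 HCT116 cells, 4000/well, dosed 5 h after plating by pin transfer (217-fold dilution from DMSO stock) and incubated 16 h at 37C, 5% CO2. Viability read as ATP luminescence with CellTiter-Glo after 30 min at room temperature.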

[4] = molecular target: Cellular tumor antigen p53 (Homo sapiens) (UniProt P04637); experiment: TOX21_p53_BLA_p3_ratio: Tox21 HCT-116 p53 Agonism Beta-lactamase Assay, Ratio, Phase 3 (AID 2283596)
How it was run: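 HCT116 p53-bla cells (4000/well) given compound in DMSO (217-fold dilution) after 5 h, incubated 16 h at 37C. CCF4-AM substrate 2 h at room temperature; 460/530 nm emission ratio, gain fitted against DMSO.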

[5] = TOX21_p53_BLA_p4_viability: Viability Assessment in the Tox21 HCT-116 p53 Agonism Beta-lactamase Assay, Phase 4 (AID 2283597);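 note: hits lower the luminescence signal meaning cytotoxicity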
How it was run: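 Compound exposure of HCT116 cells lasts 16 h at 37C, 5% CO2, with DMSO stocks diluted 217-fold. Cellular ATP is then quantified by CellTiter-Glo luminescence after 30 min at room temperature.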

[6] = molecular target: Cellular tumor antigen p53 (Homo sapiens) (UniProt P04637); experiment: TOX21_p53_BLA_p5_ratio: Tox21 HCT-116 p53 Agonism Beta-lactamase Assay, Ratio, Phase 5 (AID 2283599)
How it was run: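 HCT-116 p53-bla cells (4000/well) plated 5 h, dosed with compound (217-fold DMSO dilution) for 16 h at 37 C; CCF4-AM substrate 2 h at room temperature. Activity is the 460/530 nm emission ratio (405 nm excitation), fitted in gain-of-signal direction versus DMSO.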

[7] = molecular target: Cellular tumor antigen p53 (Homo sapiens) (UniProt P04637); experiment: TOX21_p53_BLA_p4_ratio: Tox21 HCT-116 p53 Agonism Beta-lactamase Assay, Ratio, Phase 4 (AID 2283601)
How it was run: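 HCT-116 p53 beta-lactamase reporter cells (4000/well) preincubated 5 h, then compound (217-fold dilution of DMSO stock) for 16 h at 37C. CCF4-AM substrate added 2 h at room temperature; 460/530 nm emission ratio fitted upward versus DMSO.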

[8] = molecular target: PGR (gene 5241) (UniProt P06401); experiment: TOX21_PR_BLA_Followup_Antagonist_ratio: Tox21 HEK293 Progesterone Receptor (PR) Antagonism Beta-lactamase Follow-Up Assay, Ratio (AID 2283934);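 note: PR-UAS-bla HEK293T cells stimulated with 1 nM R5020 agonist for 16 hr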
How it was run: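 Antagonist mode used 1 nM R5020 (final) as agonist on a beta-lactamase reporter line in HEK293T cells. Activity was taken from the substrate cleavage ratio after 16 hr exposure.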

[9] = TOX21_PR_BLA_Followup_Agonist_viability: Viability Assessment in the Tox21 HEK293 Progesterone Receptor (PR) Agonism Beta-lactamase Follow-Up Assay (AID 2283935);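 note: signal loss means lower viability so actives are cytotoxic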
How it was run: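 Multiplexed viability counter-screen: ATP-coupled luciferase signal measured after 30 min at room temperature, following 16 hr compound treatment of PR-UAS-bla HEK293T cells grown in charcoal-stripped serum.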

[10] = TOX21_PR_BLA_Followup_Antagonist_viability: Viability Assessment in the Tox21 HEK293 Progesterone Receptor (PR) Antagonism Beta-lactamase Follow-Up Assay (AID 2283936);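 note: hits lower the luminescence signal meaning cytotoxicity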
How it was run: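 PR-UAS-bla HEK293T cells (3,000/well, 2% charcoal-stripped FBS) given compound plus R5020 agonist, 16 h at 37C. CellTiter-Glo added after bla read, 30 min at room temperature; luminescence loss indicates cytotoxicity.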

[11] = molecular target: PGR (gene 5241) (UniProt P06401); experiment: TOX21_PR_LUC_Followup_Antagonist: Tox21 HEK293 Progesterone Receptor (PR) Antagonism Luciferase Follow-Up Assay (AID 2283938);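 note: curve fitted upward as signal gain over DMSO baseline despite antagonist label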
How it was run: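 A follow-up to the PR bla screen using HEK293-PR-A-luc cells, multiplexed with cell viability to flag cytotoxicity. Reporter luminescence after 16 h compound exposure was analysed relative to DMSO.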

[12] = TOX21_PR_LUC_Followup_Antagonist_viability: Viability Assessment in the Tox21 HEK293 Progesterone Receptor (PR) Antagonism Luciferase Follow-Up Assay (AID 2283940)
How it was run: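 Cellular ATP, measured with luciferase-coupled CellTiter-Glo, served as the viability endpoint after HEK293-PR-A-luc cells were exposed to test compounds for 16 h at 37C.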

[13] = TOX21_PR_LUC_Followup_Agonist_viability: Viability Assessment in the Tox21 HEK293 Progesterone Receptor (PR) Agonism Luciferase Follow-Up Assay (AID 2283941);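 note: loss of signal means cytotoxicity so actives lower viability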
How it was run: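 Luminescent ATP quantitation (CellTiter-Glo) serves as the read-out; a drop flags cytotoxic compounds. Cells are HEK293-PR-A-luc grown in 10% charcoal-stripped FBS, plated 3,000/well, and exposed to compound for 16 h.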

Measured: AC50

Sequence of Cellular tumor antigen p53 (Homo sapiens) (P04637 whole entry, looked up): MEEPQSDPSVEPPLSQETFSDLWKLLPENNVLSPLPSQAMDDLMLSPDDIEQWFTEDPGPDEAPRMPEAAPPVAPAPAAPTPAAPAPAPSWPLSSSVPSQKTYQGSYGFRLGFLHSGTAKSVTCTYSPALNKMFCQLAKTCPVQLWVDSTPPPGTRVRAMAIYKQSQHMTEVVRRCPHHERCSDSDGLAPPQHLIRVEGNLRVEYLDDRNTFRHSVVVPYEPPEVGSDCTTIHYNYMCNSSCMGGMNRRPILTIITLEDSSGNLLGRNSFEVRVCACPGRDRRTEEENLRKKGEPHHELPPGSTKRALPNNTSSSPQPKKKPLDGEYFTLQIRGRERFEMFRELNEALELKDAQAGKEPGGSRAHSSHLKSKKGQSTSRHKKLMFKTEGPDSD
Sequence of PGR (gene 5241) (P06401 whole entry, looked up): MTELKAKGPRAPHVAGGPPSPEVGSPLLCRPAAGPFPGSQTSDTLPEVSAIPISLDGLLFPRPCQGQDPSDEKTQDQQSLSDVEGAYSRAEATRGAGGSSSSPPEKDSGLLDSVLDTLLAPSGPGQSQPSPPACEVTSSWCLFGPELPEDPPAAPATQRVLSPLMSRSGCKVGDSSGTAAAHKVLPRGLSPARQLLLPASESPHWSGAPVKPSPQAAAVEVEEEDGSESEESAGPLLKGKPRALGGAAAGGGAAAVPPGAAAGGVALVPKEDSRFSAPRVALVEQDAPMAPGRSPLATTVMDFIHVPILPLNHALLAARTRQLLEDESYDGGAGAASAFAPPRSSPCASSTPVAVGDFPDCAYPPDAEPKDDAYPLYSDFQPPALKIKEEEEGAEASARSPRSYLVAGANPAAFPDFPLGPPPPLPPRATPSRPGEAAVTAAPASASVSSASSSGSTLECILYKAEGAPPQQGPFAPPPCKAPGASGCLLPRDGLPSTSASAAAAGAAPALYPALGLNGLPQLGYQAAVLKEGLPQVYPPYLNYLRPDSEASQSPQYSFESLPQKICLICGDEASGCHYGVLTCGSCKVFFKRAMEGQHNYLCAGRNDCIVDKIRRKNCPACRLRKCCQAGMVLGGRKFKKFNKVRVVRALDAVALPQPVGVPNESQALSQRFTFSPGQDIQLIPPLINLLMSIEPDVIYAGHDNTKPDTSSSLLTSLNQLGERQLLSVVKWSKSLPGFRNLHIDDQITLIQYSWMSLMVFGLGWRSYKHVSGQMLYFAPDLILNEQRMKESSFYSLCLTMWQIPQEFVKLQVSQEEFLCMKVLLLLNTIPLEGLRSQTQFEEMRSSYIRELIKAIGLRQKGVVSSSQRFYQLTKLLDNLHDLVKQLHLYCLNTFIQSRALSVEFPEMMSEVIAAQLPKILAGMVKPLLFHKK

C1CCN2C[C@@H]3C[C@@H](CN4CCCC[C@@H]34)[C@H]2C1
inactive: [1] | [2] | [3] | [4] | [5] | [6] | [7]

COc1ccc(N)c(OC)c1
inactive: [1] | [2] | [3] | [4] | [5] | [6] | [7]

CCCCCCCCCCCCCCCC(=O)OC[C@H](COP(=O)([O-])OCC[N+](C)(C)C)OC(=O)CCCCCCCCCCCCCCC
inactive: [1] | [2] | [3] | [4] | [5] | [6] | [7]

CCOC(=O)C1=C(C)NC(C)=C(C(=O)OC)C1c1cccc([N+](=O)[O-])c1 (stereo unspecified)
active: [8] 14.9 µM | [11] 11.2 µM
inactive: all other assays above

CCC(=O)O[C@]1(C(=O)CCl)[C@@H](C)C[C@H]2[C@@H]3C[C@H](F)C4=CC(=O)C=C[C@]4(C)[C@@]3(F)[C@@H](O)C[C@@]21C
inactive: [1] | [2] | [3] | [4] | [5] | [6] | [7]
